Compound activity (PubChem)
Luciferase inh = blocks purified firefly luciferase enzyme activity | purified P. pyralis luciferase, luminescence, biochemical | Potency, µM (top dose mostly 115 µM), actives largely listed as inhibitors | hit rate 2.5% among 76,000 | AID 1347043; also: % is scaled to controls: 0 for no effect and ±100 for the full control effect; nearly all actives have a fitted effect of over 65% in size
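Cell-free enzyme assay, 10nM P. pyralis luciferase, luciferin and ATP each at 10uM. Inhibition profiled over a 6-point titration, read as luminescence.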
NPR1 antag = human Npr1 receptor antagonism | P16066 | HEK293 hNpr1 GloSensor cGMP, ANP-stimulated luminescence | Potency, µM (doses to about 46.3 µM), for the others: at the highest dose activity change, negative = inhibition, most hits filed as inhibitors | hit rate 1.6% among 76,000 | AID 1347048; calls by dose curve; also: % is scaled to controls: 0 for no effect and ±100 for the full control effect; nearly all actives have a fitted effect of over 60% in size
Target sequence (P16066 whole entry, looked up): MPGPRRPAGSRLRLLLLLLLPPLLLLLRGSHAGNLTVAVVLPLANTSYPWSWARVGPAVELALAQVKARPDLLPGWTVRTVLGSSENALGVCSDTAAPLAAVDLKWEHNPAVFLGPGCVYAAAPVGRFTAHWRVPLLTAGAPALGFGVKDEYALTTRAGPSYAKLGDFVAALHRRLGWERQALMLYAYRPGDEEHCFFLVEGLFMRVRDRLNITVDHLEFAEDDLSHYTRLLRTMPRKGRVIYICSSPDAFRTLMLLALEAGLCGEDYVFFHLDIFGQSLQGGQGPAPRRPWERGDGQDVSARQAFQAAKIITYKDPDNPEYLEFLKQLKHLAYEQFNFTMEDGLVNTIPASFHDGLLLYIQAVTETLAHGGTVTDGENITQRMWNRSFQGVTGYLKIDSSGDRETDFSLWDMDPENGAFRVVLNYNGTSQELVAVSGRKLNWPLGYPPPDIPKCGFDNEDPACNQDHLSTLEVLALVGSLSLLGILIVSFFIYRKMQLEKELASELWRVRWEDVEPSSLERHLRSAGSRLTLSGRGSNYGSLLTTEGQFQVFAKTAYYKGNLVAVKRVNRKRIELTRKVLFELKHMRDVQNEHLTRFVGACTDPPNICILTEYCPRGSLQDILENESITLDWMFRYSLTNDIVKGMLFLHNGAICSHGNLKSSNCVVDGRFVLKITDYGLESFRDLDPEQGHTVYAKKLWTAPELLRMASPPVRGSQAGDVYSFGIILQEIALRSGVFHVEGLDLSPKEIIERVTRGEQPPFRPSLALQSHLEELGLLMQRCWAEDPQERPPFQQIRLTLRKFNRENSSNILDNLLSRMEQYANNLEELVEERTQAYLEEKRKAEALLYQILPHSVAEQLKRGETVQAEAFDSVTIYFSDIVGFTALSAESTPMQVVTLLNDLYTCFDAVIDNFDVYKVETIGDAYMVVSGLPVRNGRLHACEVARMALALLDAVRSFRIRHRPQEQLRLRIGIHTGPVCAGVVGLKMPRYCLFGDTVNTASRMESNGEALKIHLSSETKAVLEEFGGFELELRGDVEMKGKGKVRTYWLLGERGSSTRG
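Compound pre-incubated 30 min at room temperature on GloSensor-loaded HEK293 cells stably carrying hNpr1 and the pGS-40F cGMP biosensor. Stimulation uses hNppA at 0.1 nM final; luminescence is taken at baseline and 20 min post-agonist.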
HEK cytotox = cytotoxic compounds in HEK 293 cells. HEK 293 viability, ATP luminescence (CellTiter-Glo), 48-72 h. Potency, µM (titrated, usually from 115 µM), for inactives: at the highest dose activity change, negative = cytotoxicity, hits mostly inhibitors. hit rate 6.6% among 94,000; also: % is scaled to controls: 0 for no effect and ±100 for the full control effect; nearly all actives have a fitted effect of over 60% in size
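HEK 293 cells at 250 cells/well were exposed to compounds by pintool transfer for 48 or 72 hr at 37 degree Celsius, 5% CO2. Viability was read as ATP-coupled luminescence with CellTiter-Glo after 10 min at room temperature.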
GPT2 inhibitor = inhibitors of human GPT2 alanine aminotransferase | Q8TD30 | Recombinant GPT2, coupled pyruvate oxidase/HRP Amplex Red fluorescence | Potency, µM (series often up to 57.7 µM), inactives show top-dose activity change, negative = inhibition, most hits filed as inhibitors | hit rate 0.25% among 100,000; also: % is scaled to controls: 0 for no effect and ±100 for the full control effect; nearly all actives have a fitted effect of over 60% in size
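Fluorescence of coupled pyruvate oxidase/HRP/Amplex Red system (50uM Amplex, 30 min, dark) reports pyruvate formed by GPT2. Enzyme reaction: 10ng/uL GPT2, 2mM L-alanine, 250uM a-KG, 30 min room temperature, pH 7.5; 50uM AOA control.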
3T3 cytotox = kills NIH 3T3 cells. NIH 3T3 viability, CellTiter-Glo ATP luminescence, 48-72 h. Potency, µM (series often up to 96.7 µM), for the others: at the top dose activity change, negative = cytotoxicity, actives largely listed as inhibitors. hit rate 4.3% among 94,000; also: % is scaled to controls: 0 for no effect and ±100 for the full control effect; nearly all actives have a fitted effect of over 55% in size
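Cytotoxicity was measured by CellTiter-Glo ATP luminescence after 48 or 72 h compound exposure at 37 °C. Mouse NIH 3T3 fibroblasts were seeded at 400 cells/well and dosed by 23 nL pin transfer.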
Npr1 antag conf = hNpr1 antagonism, confirmation assay | shares compounds with NPR1 antag | HEK293 hNpr1 cGMP GloSensor luminescence, ANP-stimulated | Potency, µM (series often up to 57.6 µM), for inactives: top-dose activity change, negative = inhibition, hits mostly inhibitors | hit rate 76% among 1,400; calls by dose curve; also: nearly all actives have a fitted effect of over 70% in size
Npr2 selectivity = selectivity test of Npr1 antagonists against human Npr2; AID 1347046; Potency, µM (titrated, usually from 57.6 µM), for inactives: at the highest dose activity change, negative = inhibition, actives largely listed as inhibitors; shares compounds with NPR1 antag; HEK293 hNpr2 GloSensor cGMP luminescence, CNP-stimulated; hit rate 67% among 1,400; calls by dose curve; also: nearly all actives have a fitted effect of over 70% in size
FLuc inh counter = FLuc enzyme inhibition, Npr1 counter-screen. shares compounds with NPR1 antag. purified FLuc enzyme, luminescence, Km substrate. Potency, µM (top dose mostly 57.6 µM), for inactives: at the highest dose activity change, negative = inhibition, usual class: inhibitors. hit rate 0.7% among 1,400; also: 0% is about no effect
GloSensor cGMP = counter-screen for Npr1 antagonists: GloSensor control cell line | HEK293 GloSensor cGMP, SNP-stimulated, luminescence | Potency, µM (top dose mostly 57.6 µM), without a hit: top-dose activity change, negative = inhibition, usual class: inhibitors | AID 1347051 | hit rate 69% among 1,400 | shares compounds with NPR1 antag; calls by dose curve; also: % is scaled to controls: 0 for no effect and ±100 for the full control effect; nearly all actives have a fitted effect of over 70% in size
* = called active by the depositor; i = inactive; u = inconclusive; x = no result shown; [ ] = another dose, or the depositor's remark. Shown are actives, neighbours in structure and some others; about 10% of the full set was active somewhere. Unless noted, calls follow the shape of the dose curve; as a rule, active = well fitted curve in the direction sought with a large enough effect; inconclusive = small, poorly fitted or top-dose-only effect, or another doubt; inactive = no such curve, though single readings can be large; an effect the other way counts as inactive or inconclusive. Potency is read from the fitted curve at half-maximal effect.

SMILES	Luciferase inh	NPR1 antag	HEK cytotox	GPT2 inhibitor	3T3 cytotox	Npr1 antag conf	Npr2 selectivity	FLuc inh counter	GloSensor cGMP
O=C(c1cc(F)ccc1F)N1CCC(Cc2nc(-c3ccc(F)cc3)no2)CC1	i	3.2µM*	u	i	u	3.1µM*	4.8µM*	4%	3.1µM*
CCc1ccc(C(=O)N2CCN(C(=O)c3nnn4c3COC(c3ccc(C)cc3)C4)CC2)cc1 (configuration not stated)	i	u	u	1%	-17%	19µM*	19µM*	-1%	19µM*
COc1ccccc1CC(=O)N1CCN(C(=O)c2nnn3c2COC(c2ccc(C)cc2)C3)CC1 (configuration not stated)	i	10µM*	u	-3%	-33%	19µM*	19µM*	2%	15µM*
CCS(=O)(=O)c1ccc2oc([C@H]3CCN(Cc4cccc(Cl)c4)C3)nc2c1	i	u	45µM*	i	u	35µM*	35µM*	-4%[86.2 µM]	u
Nc1nc(C2CC(N)C2)cc(N2CC(c3nc4ccccc4[nH]3)C2)n1 (configuration not stated)	i	5%	-13%	i	-4%	x	x	x	x
CCc1cccc2c(C(CC(=O)NCc3ccco3)c3ccc(OC)c(OC)c3)c[nH]c12 (configuration not stated)	i	-16%	u	2%	u	x	x	x	x
Cc1cc(CNC(=O)c2cc(C(C)C)nn2C)c2[nH]c(C)c(C)c2c1	i	7.1µM*	40µM*	i	u	6.9µM*	6.9µM*	-2%	4.8µM*
COc1ccccc1C(=O)N1CCN(C(=O)c2nnn3c2COC(c2ccc(C)cc2)C3)CC1 (configuration not stated)	i	u	u	u	u	u	-28%	1%	u
Cc1cc(C(=O)NC2CCCc3c2[nH]c2ccccc32)c2c(C)noc2n1 (configuration not stated)	i	-2%	u	-11%	u	x	x	x	x
OCC1(CCOc2ccccc2)CCCN(c2ncnc3sccc23)C1 (configuration not stated)	i	1.8µM*	u	-9%	u	2.7µM*	3.9µM*	0%	2.2µM*
CCCC(=O)N1CCC2(CC1)CC(N(Cc1ccc(F)cc1)C1CC1)CCO2 (configuration not stated)	i	-25%	u	i	-18%	-25%	-5%	2%	-26%
COc1cccc(CC(=O)N2CCN(C(=O)c3nnn4c3COC(c3ccc(Cl)cc3)C4)CC2)c1 (configuration not stated)	i	11µM*	-33%	i	-41%	24µM*	24µM*	3%	22µM*
OCC1CN(c2ccncn2)CC12CCN(Cc1cc(F)c(F)c(F)c1)CC2 (configuration not stated)	i	u	u	-1%	-38%	u	-28%	-1%	-28%
CC1=NS(=O)(=O)N(C)C=C1C(=O)OCc1nc(-c2cccs2)no1	i	u	-27%	-15%	-22%	24µM*	u	-17%	22µM*
Cn1cc(-c2cnc3[nH]cc(CC(=O)Nc4ccc(C(F)(F)F)cc4)c3c2)cn1	i	u	u	-8%[88.5 µM]	u	u	u	-1%[86.2 µM]	u
O=C(CCC1CCCC1)N1CCC(c2noc(COc3ccc(F)cc3)n2)C1 (configuration not stated)	i	10µM*	45µM*	-8%	u	11µM*	15µM*	-7%	9.7µM*
COc1ccccc1Nc1ccnc(N2CCC(NC(=O)c3ccc(Cl)nc3)CC2)n1	x	x	u	-12%	-21%	x	x	x	x
